Screening results as filed in PubChem.
Hits are enriched below; roughly 7.2% of the tested compounds scored in any of these assays.
Efflux pump mplx: blocks antifungal efflux pumps in multiplex yeast assay; S. cerevisiae Candida pump triplex, Nile Red efflux; inhibition, % at 10 µM; 0.44% of 330,000 active;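 active = plate passing quality check with inhibition over a set limit, or well fluorescence over plate mean plus 4 SD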;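 also: Nile Red retained in pooled yeast measured as flow cytometry median fluorescence; 0% = buffer negative control and 100% = Enniatin B positive control; higher means more Nile Red kept so more efflux inhibition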
AHR activator: activators of human aryl hydrocarbon receptor; P35869; AHR-responsive luciferase reporter cells, luminescence; activation, % at 5 µM; 2.5% of 320,000 active; AID 2796; in the data active = activation above about 47%;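 also: 0% = vehicle wells and 100% = reference agonist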
SUMO Mot1 rescue: SUMOylation pathway inhibition by Mot1-301 growth rescue; S. cerevisiae Mot1-301 growth rescue, ATP luminescence, 38.5C; percent above DMSO median, 100 means doubled; growth rescue, % at 18.8 µM; 1% of 320,000 active;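 active = every valid replicate shows activation above 250% relative to neutral control wells; inactive = the rest, any valid replicate at or below 250%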;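 also: OY570 slx delta 5 strain wells were the positive control but not used for scaling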
ALR inh: inhibitors of human sulfhydryl oxidase ALR. P55789. purified ALR, DTT oxidation, H2O2 HRP-luminol luminescence. AID 485317. inhibition, % (concentration not given with the values). 3.8% of 290,000 active;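 active = mean replicate inhibition above about 79%, with every replicate also reaching it, limit read from the data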
Bfl-1 A1 inh: inhibitors of the anti-apoptotic protein A1, read as caspase activation | MEF A1-2A-BIM cells, Caspase-Glo 3/7 luminescence, 3 h; percent of clofoctol response, vehicle zero | caspase activation, % (no concentration beside the values) | 0.066% of 330,000 active | AID 2462;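 active = over half of replicate activation scores above 10%, or exactly half above 10 with the replicate mean above 10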
VLA-4 inh: inhibition in a human VLA-4 binding assay; P13612; VLA-4 expressing cells, ligand binding flow cytometry; inhibition, % (about 7 µM as worked out from the volumes in the protocol); 0.2% of 330,000 active; AID 2557; in the data active = inhibition above about 50%
Target sequence (P13612 whole entry, looked up): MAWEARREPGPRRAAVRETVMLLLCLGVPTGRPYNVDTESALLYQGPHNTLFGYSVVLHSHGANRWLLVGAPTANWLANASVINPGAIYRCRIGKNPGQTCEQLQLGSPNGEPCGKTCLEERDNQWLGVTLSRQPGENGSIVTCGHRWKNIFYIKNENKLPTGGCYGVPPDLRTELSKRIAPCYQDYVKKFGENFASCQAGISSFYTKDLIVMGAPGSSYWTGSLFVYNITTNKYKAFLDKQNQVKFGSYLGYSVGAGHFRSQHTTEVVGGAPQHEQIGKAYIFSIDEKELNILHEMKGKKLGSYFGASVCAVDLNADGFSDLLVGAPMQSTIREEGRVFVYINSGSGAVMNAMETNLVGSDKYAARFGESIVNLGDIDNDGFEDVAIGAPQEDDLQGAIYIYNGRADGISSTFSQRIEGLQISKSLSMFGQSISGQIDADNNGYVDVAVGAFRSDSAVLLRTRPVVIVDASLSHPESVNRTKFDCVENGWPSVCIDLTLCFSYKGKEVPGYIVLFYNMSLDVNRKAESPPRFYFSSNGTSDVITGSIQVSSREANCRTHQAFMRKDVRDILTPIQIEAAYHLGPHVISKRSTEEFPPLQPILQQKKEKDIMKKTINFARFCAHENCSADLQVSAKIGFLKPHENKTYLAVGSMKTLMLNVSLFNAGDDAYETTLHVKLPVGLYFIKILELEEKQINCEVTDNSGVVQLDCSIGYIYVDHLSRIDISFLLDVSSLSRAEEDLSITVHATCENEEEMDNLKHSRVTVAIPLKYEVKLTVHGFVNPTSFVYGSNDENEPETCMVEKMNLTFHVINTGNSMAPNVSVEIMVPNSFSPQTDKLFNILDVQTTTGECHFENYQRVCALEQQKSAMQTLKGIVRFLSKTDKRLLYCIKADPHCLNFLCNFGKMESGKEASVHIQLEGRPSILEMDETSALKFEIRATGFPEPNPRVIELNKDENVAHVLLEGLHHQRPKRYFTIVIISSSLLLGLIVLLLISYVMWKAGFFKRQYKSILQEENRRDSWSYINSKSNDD
Mot1 SUMO dose: SUMO pathway inhibitors in yeast Mot1-301 growth. growth activity, percent, % at 42 µM. shares compounds with SUMO Mot1 rescue. S. cerevisiae Mot1-301 galactose growth, ATP luminescence, 24 h; -100 = growth of slx-deleted rescue strain. 2,300 tested, under 10 active;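 active = Signal drops as the depositor expects, and the fitted half-maximal dose is no more than ten times the top valid tested dose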;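 also: more negative values mean stronger growth rescue toward the control strain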
Numbers without * were called inactive; i = inactive; ? = inconclusive; nt = no result given; + = active, no number; ! = a repeat was not active.

SMILES | Efflux pump mplx | AHR activator | SUMO Mot1 rescue | ALR inh | Bfl-1 A1 inh | VLA-4 inh | Mot1 SUMO dose
O=C(COC(=O)c1ccc([N+](=O)[O-])o1)Nc1ncc(Cl)cc1Cl | 0.1 | 14.0 | 848.4* | -32.0 | -0.2 | 0.7 | -1.5
CCCCN(C)C(=O)c1nc2ccccn2c1CNC1CCC1 | -0.2 | 2.7 | 7.7 | 0.7 | 0.2 | 8.0 | nt
CCc1ccc(OC(C)C(=O)Nc2ccccc2C(=O)N2CCOCC2)cc1 (centres undefined) | 0.0 | -0.7 | 104.6 | 7.8 | 0.0 | -1.8 | nt
CC(C)CC(=O)/C=C/n1c(=S)oc2ccccc21 | 0.3 | 0.9 | 24.5 | 6.1 | -0.3 | 4.0 | nt
CC1C(=O)CC(c2ccccc2)NC1c1ccccc1 (centres undefined) | -0.2 | -1.1 | 788.9* | -3.9 | -0.3 | -0.5 | 0.3
COc1cccc(N2CCN(C3CCCC(C)C3)CC2)c1 (centres undefined) | -0.7 | -1.8 | 676.0* | 9.2 | 0.8 | 12.9 | 0.3
CCOC(=O)Cn1c(=O)n(Cc2ccco2)c(=O)c2ccc(C(=O)NCCc3ccccc3)cc21 | 0.1 | 3.6 | 370.1* | 4.3 | 0.2 | 3.1 | -0.3
Cc1nnc(SCc2ccccc2F)n1NCc1cccs1 | 0.1 | 2.1 | 8.4 | -4.4 | -0.8 | 5.8 | nt
O=C(NC1CCCCC1)C(c1ccncc1)N(Cc1ccc2c(c1)OCO2)C(=O)C(F)(F)F (centres undefined) | -0.1 | 16.5 | 576.7* | 15.6 | 0.1 | 3.4 | 0.1
O=C(Nc1cccc(C(F)(F)F)c1)c1cccnn1 | -0.1 | 19.9 | -14.7 | -17.2 | -1.0 | -11.4 | nt
CC1=CS(=O)(=O)CC1Sc1ncn[nH]1 (centres undefined) | 0.0 | 5.3 | 557.4* | 17.0 | -0.3 | 2.6 | -0.6
O=C(NCc1ccc2c(c1)CCO2)Nc1cccc(C(F)(F)F)c1 | 0.1 | 0.1 | -8.0 | -3.1 | -0.3 | 2.4 | nt
Cc1ccsc1C(=O)OCc1nc2ccsc2c(=O)[nH]1 | 0.1 | 2.7 | -14.4 | 8.7 | -2.1 | 8.0 | nt
N#C/C(=C1\CCCN1)c1nc2ccccc2c(=O)[nH]1 | 0.0 | 15.2 | -14.7 | -3.5 | 0.1 | -6.1 | nt
COCCn1nnnc1CN1C2CCCC1CC(NC(C)=O)C2 (centres undefined) | -0.1 | -1.5 | -1.3 | -2.2 | 0.4 | 4.9 | nt
CCN(CC)C(=O)c1nn(-c2ccccc2)c2c1C1CCC2(C)C1(C)C (centres undefined) | 0.2 | 6.0 | nt | -13.5 | -0.4 | 1.7 | nt
Cc1ccc(C2=C/C(=C/c3cccs3)C(=O)O2)cc1 | -0.2 | -0.7 | 2.0 | 0.3 | 0.0 | -1.9 | nt
CCOC(=O)Nc1sc(=S)n(C)c1C | 0.1 | -0.9 | 509.4* | 92.7* | 0.8 | 8.0 | -0.1
COc1ccc(S(=O)(=O)NNC(=O)c2ccccc2-n2cccc2)cc1 | -0.1 | 1.0 | -14.8 | 23.6 | -0.6 | 7.8 | nt
COc1ccc(C(C)=O)cc1COC(=O)CCNS(=O)(=O)c1ccc(C)cc1 | 0.3 | 3.2 | 1.7 | -5.8 | -0.7 | 21.0 | nt
Cc1sc(NC(=O)c2ccc(Br)s2)c(C(N)=O)c1C | -0.1 | 58.6* | 408.3* | 10.6 | -3.5 | -3.8 | -1.9
COc1ccc(N2CCN(C(c3cccs3)C(C)NS(C)(=O)=O)CC2)cc1 (centres undefined) | 0.1 | -0.4 | 379.1* | 98.8* | 0.8 | 5.8 | 1.1
CS(=O)(=O)N1Cc2ccccc2CC1C(=O)O (centres undefined) | 0.3 | 6.5 | 30.9 | -2.5 | 1.4 | 8.3 | nt
NS(=O)(=O)c1ccc(Nc2nc(-c3ccc(O)cc3)cs2)cc1 | -0.3 | 3.8 | 0.7 | ? | 1.4 | -6.3 | nt
CC(=O)/C=C/n1c(=S)oc2ccccc21 | 0.0 | 0.8 | 420.5* | 35.8 | 1.6 | -22.0 | -1.8
SMILES | Efflux pump mplx | AHR activator | SUMO Mot1 rescue | ALR inh | Bfl-1 A1 inh | VLA-4 inh | Mot1 SUMO dose
CCOc1ccc2nc(NC(=O)CSc3cn[nH]n3)sc2c1 | 0.3 | 10.4 | 8.6 | 1.2 | -1.5 | 14.4 | nt
CC1CCN(S(=O)(=O)c2ccc(NC(=O)c3cccs3)cc2)CC1 | 0.0 | 0.8 | 415.0* | 0.3 | 0.0 | -4.6 | 0.6
c1ccc(-c2csc(NC3CCCCC3)n2)cc1 | 1.2 | 4.6 | 922.7* | 1.4 | -5.2 | 6.3 | -0.1
COc1cc2c(=O)n(-c3ccc(C)cc3)c(=O)n(CC(=O)c3ccc4c(c3)OCO4)c2cc1OC | 0.1 | -1.0 | 694.4* | 6.2 | -0.8 | -14.4 | 0.0
COc1ccc(C(=O)OCC(=O)c2ccccc2)cc1S(=O)(=O)N1CCOCC1 | -0.1 | 4.9 | + | -11.5 | -0.9 | 12.4 | -0.5
O=C1[C@@H]2CSCN2C(=O)CN1Cc1c(F)cccc1Cl | -0.1 | -1.3 | 33.2 | -4.4 | 1.1 | 0.6 | nt
CCCCCCCCCCOC(=O)Cn1c(COc2ccc(OC)cc2)[n+](C)c2ccccc21 | 0.2 | 1.0 | 562.6*! | -23.2 | -0.5 | -7.9 | -2.0
N#Cc1cc2c(nc1SC1CCCCC1O)CCCC2 (centres undefined) | 0.2 | 2.2 | 485.3* | 7.7 | -0.2 | 6.9 | 1.4
COCCn1c(SCC(=O)N2CCCC2)nnc1-c1ccoc1C | -0.1 | 0.1 | + | -14.1 | -0.3 | 7.1 | 0.4
O=C(NCc1cccnc1)c1ccc(Cl)c(Cl)c1 | -0.2 | 22.6 | 4.5 | -3.3 | -0.5 | -22.4 | nt
O=S(=O)(NCC1CCCO1)c1cc(Cl)ccc1Br (centres undefined) | 0.0 | 0.6 | 466.6* | 2.0 | 1.4 | 12.7 | 0.8
O=C(CS(=O)(=O)c1ccccc1)NCc1ccccc1 | 0.3 | -1.4 | -1.9 | 1.3 | -0.6 | 10.3 | nt
CC1=C(C(N)=O)C(c2ccccn2)n2nc(SCc3ccccc3Cl)nc2N1 (centres undefined) | 0.5 | 4.5 | 384.3* | nt | -0.3 | 7.1 | 0.2
Clc1ccc(N=c2ssnc2Cl)nc1 | -0.1 | 21.0 | 654.8* | 36.9 | 0.3 | 34.3 | 0.1
CCC1CCCCN1C(=O)CSc1nnc(CNC(=O)c2ccco2)o1 (centres undefined) | 0.0 | 3.7 | 360.7* | 3.7 | 2.0 | 3.2 | 0.0
CN1CCN(C(=O)CCN2C(=O)/C(=C/c3ccccc3Cl)SC2=S)CC1 | 0.1 | 5.9 | 378.3* | -4.5 | -0.6 | 14.1 | -0.6
CCc1nnc2n1N=C(c1ccc(Cl)cc1)CS2 | 0.1 | 0.9 | 394.3* | -2.7 | 0.8 | -8.8 | -0.1
COc1cccc(/C=C2\SC(N3CCC(C)CC3)=NC2=O)c1OC | 0.0 | 6.2 | 614.9* | -2.8 | -0.4 | 11.0 | -0.3
